# From PubChem
# KB-3-1 tox: kills parental KB-3-1 adenocarcinoma cells. KB-3-1 viability, CellTiter-Glo ATP luminescence, 72 h. Potency, µM (doses to about 46.1 µM), most hits filed as cytotoxic. 400,000 tested, 1.4% active. AID 1347075; note: nearly all actives have a fitted effect of over 60% in size
#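 KB-3-1 parental drug-naive adenocarcinoma cells in DMEM/10% FBS, incubated 72 h at 37 C with pin-transferred compounds across a concentration series. Viability by CellTiter-Glo luminescence; concentration-response curves fitted after normalization.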
# TDP1 cell noCPT: qHTS for Inhibitors of human tyrosyl-DNA phosphodiesterase 1 (TDP1): qHTS in cells in absence of CPT. DT40 Tdp1-/- hTDP1 cells, no CPT, ATP luminescence, 48 h. 420,000 tested, 15% active. Potency, µM (titrated, usually from 46.2 µM), without a hit: at the highest dose activity change, negative = growth inhibition, most hits filed as inhibitors; note: nearly all actives have a fitted effect of over 55% in size
#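 Seeded 400 DT40-hTDP1 cells/well (vehicle DMSO, no 20 nM CPT); pinned compounds; ≥48 hr at 37 °C; CellTiter-Glo luminescence as viability measure.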
# KB-V1 cytotox: kills drug-selected multidrug resistant KB-V1 cells; KB-V1 MDR cells viability, CellTiter-Glo, 72 h; Potency, µM (top dose mostly 46.1 µM), actives largely listed as cytotoxic; 400,000 tested, 3.4% active; AID 1347076; note: nearly all actives have a fitted effect of over 60% in size
#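 Cytotoxicity via CellTiter-Glo luminescence after 72 h compound exposure at 37 degrees C. Cells: drug-selected KB-V1 line, DMEM phenol-red free plus 10% FBS. Compounds tested at multiple concentrations; normalized data fitted to concentration-effect curves.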
# HT1080NT lethal: kills 2HG-producing HT-1080-NT fibrosarcoma cells. Potency, µM (titrated, usually from 46.1 µM), for the others: top-dose activity, negative = less viability, hits mostly cytotoxic. HT-1080-NT fibrosarcoma viability, CellTiter-Glo ATP luminescence, 48 h. 360,000 tested, 1.6% active. AID 686970;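 note: NT is the 2HG producing partner of a matched IDH1 knockdown line; 0% = DMSO-treated cells and -100% = media-only wells without cells; nearly all actives have a fitted effect of over 55% in size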
#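 Compounds were tested in concentration-response format on HT-1080-NT cells for 48 hours at 37 degrees C. Cell viability came from CellTiter-Glo luminescence; curves were classified by r2, response magnitude and activity.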
# DT40 TDP1 CPT: growth inhibition of DT40 Tdp1-/-;hTDP1 cells with camptothecin (screen for TDP1 inhibitors). chicken DT40 Tdp1-/-;hTDP1 cells + 20 nM CPT, ATP luminescence, 48 h. 420,000 tested, 12% active. Potency, µM (titrated, usually from 46.2 µM), inactives show at the highest dose activity change, negative = growth inhibition, actives largely listed as inhibitors; note: nearly all actives have a fitted effect of over 55% in size
#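 Chicken DT40 Tdp1-/- cells complemented with human TDP1, 400 cells/well, exposed to compounds plus 20 nM camptothecin for at least 48 h at 37 C; viability read as ATP content by CellTiter-Glo luminescence.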
# HT1080 IDH1KD tx: toxicity to HT-1080 IDH1 knockdown cells (counter line) | AID 686971 | 360,000 tested, 2% active | HT-1080 IDH1 knockdown viability, ATP luminescence, 48 h | Potency, µM (doses to about 46.1 µM), for inactives: at the highest dose activity, negative = toxicity, usual class: cytotoxic;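 note: 0% = DMSO wells and -100% = cell-free medium wells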
#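 IDH1KD HT-1080 cells, 750/well, RPMI + 5% FBS; compound pinned after 2 h settling; 48 h, 37 °C; CellTiter-Glo luminescence; % activity normalised to DMSO and no-cell wells; curves fitted, classed by r2 and efficacy.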
# * hit, by the source's call; i = inactive; ? = inconclusive; . = not tested or not shown; [ ] = remark or other dose. A selection: hits, their analogues and other compounds. The true share with any hit is near 19%. Calls come from the whole dose curve; as a rule, active = well fitted curve in the direction sought with a large enough effect; inconclusive = small, poorly fitted or top-dose-only effect, or another doubt; inactive = no such curve, though single readings can be large; an effect the other way counts as inactive or inconclusive. Unless noted, % is set by controls: 0 for no effect and ±100 for the full control effect; potency is the fitted concentration of half-maximal effect.
SMILES,KB-3-1 tox,TDP1 cell noCPT,KB-V1 cytotox,HT1080NT lethal,DT40 TDP1 CPT,HT1080 IDH1KD tx
COc1ccc(C(=O)Nc2ccc(N3CCOCC3)cc2)cc1S(=O)(=O)N1CCCC1,i,-7%,i,5%,11%,-1%
O=C1NC[C@@H](CCCCN2CCN(CC3CCCCC3)C(=O)C2=O)N(CCC2CCCCC2)C1=O,i,-17%,?,18%,-1%,13%
COc1cc([N+](=O)[O-])cc(/C=C2/SC(=S)N(Cc3ccccc3)C2=O)c1O,?,7.3µM*,?,0%,16µM*,-7%
Cc1ccc([C@H]2C[C@@H](O)[C@H](n3cc(COC(=O)c4ccccc4)nn3)CN2Cc2cccs2)cc1,i,?,?,-4%,?,-3%
CC(=O)NCCc1nc2cc(NC(=O)c3cccc([N+](=O)[O-])c3)ccc2n1C,i,8%,i,-1%,-12%,-1%
COC(=O)c1ccccc1NC(=O)CCc1c(C)nc2cc(-c3ccc(Cl)cc3)nn2c1C,i,?,i,.,?,.
CC(C)(C)[C@@H]1CCC(=O)N(CC[C@H](Sc2ccc(Br)cc2)c2ccccc2)CC1,?,11µM*,?,?,18µM*,?
Cc1ccc(-n2ncc(C(=O)N3CCN(c4ccccn4)CC3)c2C2CCN(C(=O)OC(C)(C)C)CC2)cc1C,i,-16%,i,.,-10%,.
CC1CCN(S(=O)(=O)c2ccc3c(c2)N(CC(=O)NCc2ccccc2)C(=O)CO3)CC1,i,.,?,.,.,.
CC(C)Oc1ccc(-c2cc(C(=O)NCCN3CCOCC3)c3ccccc3n2)cc1,i,?,i,-3%,?,-15%
COc1ccc(CNC(=O)/C=C/c2ccccc2[N+](=O)[O-])cc1,i,-13%,i,-16%,-7%,1%
Cn1cccc1-c1cc(C(=O)N/N=C/c2cccc(O)c2)[nH]n1,i,?,i,9%,?,4%
Cc1cccc(NC(=O)C2=C(O)c3ccccc3N(C)S2(=O)=O)c1,?,15µM*,?,-4%,?,2%
COC(=O)c1c(-c2cccs2)csc1NC(=O)c1ccc(OC)c(OC)c1,i,9.2µM*,i,.,12µM*,.
COc1ccccc1-c1noc(-c2ccc(NC3CCCC3)c([N+](=O)[O-])c2)n1,i,23µM*,i,.,18µM*,.
CC1(c2ccccc2)CC(C)(C)N(C(=O)CSc2nnc(N)s2)c2ccccc21 (configuration not stated),i,?,16µM*,-16%,?,-11%
CC(C)(C)n1nnnc1C(c1cccnc1)N1CCN(C2CCCCC2)CC1 (configuration not stated),i,2%,i,9%,-1%,20%[9.24 µM]
COCCC1CCCCN1C(=O)c1cc(COc2cccc(C(C)=O)c2)on1 (configuration not stated),i,26µM*,i,-3%,23µM*,-12%
Nc1cc(=O)nc(SCC(=O)N2CCN(c3ccccc3)CC2)n1-c1ccc(F)cc1,?,18%,?,-3%,-7%,-1%
O=C(N/N=C/c1ccc2ncccc2c1)c1cc(-c2cccs2)nc2ccccc12,?,3.3µM*,?,27%,2.9µM*,0%
COc1ccccc1/C=C/C(=O)Oc1cccc2cccnc12,i,16µM*,i,0%,?,0%
CCOc1ccc(CNCCN2CCCC2)cc1,i,21µM*,?,-21%,?,-3%
CCOC(=O)c1ccccc1OC(=O)CS(=O)c1ccccc1[N+](=O)[O-] (configuration not stated),i,?,i,-13%,?,-7%
CCNc1ccc(C(=O)N/N=C/c2c(C)nn(-c3ccccc3)c2N2CCCC2)cc1[N+](=O)[O-],i,?,i,22%,18µM*,19%
Cc1c(Cl)cccc1-n1nc(C)c2c(C(=O)NCc3ccccc3)cc(C3CC3)nc21,i,-10%,i,.,-19%,.
